Measured values reported in the supplement of paper PMC3334620.
Whole data set: some 33,000 sequences, median “E-score (-0.5 to 0.5)” near -0.032, cut for the highest 2% near 0.36. The sample holds the highest values, similar sequences and a random draw of the others, so the mix is not that of the screen.

The sequences below were run against T1, Sko1 (UniProt Q02100) (assay: PBM E-score (8-mer binding enrichment) (E-score (-0.5 to 0.5)); higher = stronger / more preferred TF binding). Conditions: protein concentration: 200 nM; construct: GST-full length.
T1 sequence: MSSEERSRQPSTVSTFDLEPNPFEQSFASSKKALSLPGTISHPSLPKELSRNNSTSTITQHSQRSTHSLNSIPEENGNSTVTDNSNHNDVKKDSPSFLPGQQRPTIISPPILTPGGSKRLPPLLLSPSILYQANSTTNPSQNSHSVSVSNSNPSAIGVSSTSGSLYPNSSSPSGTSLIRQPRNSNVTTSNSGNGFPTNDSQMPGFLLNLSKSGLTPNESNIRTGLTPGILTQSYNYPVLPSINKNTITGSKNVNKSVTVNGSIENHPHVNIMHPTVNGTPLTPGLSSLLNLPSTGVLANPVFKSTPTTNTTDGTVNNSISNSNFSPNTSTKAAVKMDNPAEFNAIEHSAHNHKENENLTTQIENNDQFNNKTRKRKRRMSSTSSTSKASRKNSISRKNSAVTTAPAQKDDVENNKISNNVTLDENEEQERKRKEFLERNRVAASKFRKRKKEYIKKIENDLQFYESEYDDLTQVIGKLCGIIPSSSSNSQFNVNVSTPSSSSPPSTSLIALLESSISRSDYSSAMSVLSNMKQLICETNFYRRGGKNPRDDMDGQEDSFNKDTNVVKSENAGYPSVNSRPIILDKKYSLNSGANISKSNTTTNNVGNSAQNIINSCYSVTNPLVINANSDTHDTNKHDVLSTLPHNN
Description: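 Universal 'all 10-mer' protein binding microarrays (Agilent AMADID 015681) probed with GST-tagged S. cerevisiae TFs (full-length or DBD) made by in vitro transcription/translation (PURExpress), about 100-200 nM. Bound TF was detected with fluorescent anti-GST. Each ungapped 8-mer (which stands for itself and its reverse complement) is scored by the PBM enrichment score (E-score), a modified Wilcoxon-Mann-Whitney statistic from -0.5 to +0.5, computed with the Universal PBM Analysis Suite. Scale: above 0.35 generally sequence-specific binding.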

Compared with ACGGTTTA, CTCCAGGA is lower in “PBM E-score” value: -0.0562 for the first, -0.0718 for the second.

Going from CGTGGTAC to ACCCGCGG, the “PBM E-score” value falls from 0.213 to -0.0735.

First: CAGCGAGG
Second: TCGGGCAA
The “PBM E-score” value of the first is lower: -0.233 for the first, -0.0812 for the second.

Compared with ATCCTGTC, CAAATATC is higher in “PBM E-score” value: -0.0275 for the first, 0.109 for the second.

Compared with CAGGGTCG, GTCGGTGA is higher in “PBM E-score” value: -0.241 for the first, 0.049 for the second.

First: ACAACTAG
Second: CACGTCGC
The “PBM E-score” value of the first is lower: -0.00944 for the first, 0.235 for the second.

Compared with CACGTCAC, CACGTCCC is lower in “PBM E-score” value: 0.482 for the first, 0.00358 for the second.

Compared with GGCGTCAA, TGCGTCAA is higher in “PBM E-score” value: 0.235 for the first, 0.377 for the second.

First: TGCGTCCA
Second: GGTGAGCA
The “PBM E-score” value of the first is higher: 0.155 for the first, -0.0791 for the second.

Compared with AATTTAGC, GCCTGATA is lower in “PBM E-score” value: 0.187 for the first, -0.0647 for the second.

Going from TAAGGGAA to CAGACGCA, the “PBM E-score” value falls from 0.108 to 0.055.

Compared with CAGACGTA, AAGACGTG is lower in “PBM E-score” value: 0.387 for the first, 0.291 for the second.

Compared with GAGACGAA, AAGACGTC is higher in “PBM E-score” value: -0.0289 for the first, 0.419 for the second.

Going from AAGACGGC to AAGACGAC, the “PBM E-score” value rises from -0.219 to 0.0714.

Compared with GAGACGGA, AAGACGGA is lower in “PBM E-score” value: -0.0605 for the first, -0.0952 for the second.

First: AAGACGTA
Second: GAGACGTA
The “PBM E-score” value of the first is higher: 0.454 for the first, 0.394 for the second.

First: CAGACGTC
Second: AGTCCTTC
The “PBM E-score” value of the first is higher: 0.322 for the first, -0.375 for the second.

Compared with TCCGAACA, CAATCTGG is higher in “PBM E-score” value: -0.124 for the first, -0.104 for the second.

Going from AGTACTCG to AGCTTAGG, the “PBM E-score” value falls from 0.0859 to -0.198.

First: CTTCGGTC
Second: CCTGTGTA
The “PBM E-score” value of the first is lower: -0.0632 for the first, -0.0155 for the second.

Going from GTCGGAAC to AGTAGTAC, the “PBM E-score” value rises from -0.0708 to 0.173.

Compared with CGTAGTAG, CGTAGTAC is higher in “PBM E-score” value: 0.309 for the first, 0.372 for the second.

Compared with AGGGTTGG, ATGTAATG is higher in “PBM E-score” value: 0.0955 for the first, 0.321 for the second.

Going from CCGTAATC to AAGTAATG, the “PBM E-score” value falls from 0.111 to 0.0878.

ACGTAATC and ACGTAATG are the same in “PBM E-score” value: 0.492 for the first, 0.492 for the second.

Compared with ATGTAATC, AGGCCGCC is lower in “PBM E-score” value: 0.313 for the first, -0.182 for the second.

First: CTTCCCGC
Second: CACCTTCG
The “PBM E-score” value of the first is higher: -0.0138 for the first, -0.136 for the second.

Compared with ATCTTGCC, GTCGAACA is higher in “PBM E-score” value: -0.0574 for the first, -0.00814 for the second.

Going from ACTGCGTA to ATTGCGCA, the “PBM E-score” value falls from 0.343 to 0.251.

Compared with ATTGCGCC, ATTGCGTC is higher in “PBM E-score” value: -0.0972 for the first, 0.414 for the second.

Compared with ATTGCGTG, GCTGCGTA is lower in “PBM E-score” value: 0.419 for the first, 0.308 for the second.

Compared with GTTGCGGA, ATTGCGAG is lower in “PBM E-score” value: 0.0145 for the first, -0.0027 for the second.

Going from GTTGCGTA to ATTGCGTA, the “PBM E-score” value rises from 0.422 to 0.472.

Compared with CTTGCGTC, ACTGCGTG is lower in “PBM E-score” value: 0.27 for the first, 0.131 for the second.

Going from GAGCAGAC to GTGTCCCA, the “PBM E-score” value falls from -0.0861 to -0.0921.

Going from AGCCAGCT to ATGAATTC, the “PBM E-score” value rises from -0.097 to 0.0634.

First: CACAGTCA
Second: ATAATAGC
The “PBM E-score” value of the first is lower: -0.095 for the first, 0.0417 for the second.

Going from GCGGTCCA to ATTCAGCA, the “PBM E-score” value rises from -0.323 to 0.00168.

Going from CTTGCGTA to CTTGCGGA, the “PBM E-score” value falls from 0.423 to -0.261.

Compared with CCTGCGTA, CGTTGAGA is lower in “PBM E-score” value: 0.315 for the first, 0.0138 for the second.

Going from AGCATCCA to AAAAATCC, the “PBM E-score” value rises from -0.238 to -0.162.

Compared with CGTATGAC, ATTATGTC is lower in “PBM E-score” value: 0.445 for the first, 0.336 for the second.

Compared with CGTATGAA, ATTATGTG is lower in “PBM E-score” value: 0.361 for the first, 0.266 for the second.

Compared with CGTATGAG, AGTATGAA is lower in “PBM E-score” value: 0.267 for the first, 0.0617 for the second.

Compared with GGTATGAC, ATTATGTA is higher in “PBM E-score” value: 0.183 for the first, 0.398 for the second.

Compared with AGTATGTA, CGTATGTC is higher in “PBM E-score” value: 0.0841 for the first, 0.321 for the second.

First: CGTATGTA
Second: CGTATGGC
The “PBM E-score” value of the first is higher: 0.367 for the first, 0.348 for the second.

Going from CCACATCA to GAGATCGA, the “PBM E-score” value falls from 0.175 to 0.0574.

First: ATCACTCA
Second: GAGCTAGA
The “PBM E-score” value of the first is higher: 0.0754 for the first, -0.11 for the second.

First: CCTGTTCA
Second: AAGCATAG
The “PBM E-score” value of the first is lower: -0.203 for the first, -0.128 for the second.

Compared with AGAGCAGG, CATCGCCG is lower in “PBM E-score” value: -0.126 for the first, -0.137 for the second.

Going from AAACAGCC to GCTATACC, the “PBM E-score” value falls from -0.17 to -0.171.

Going from AAATCCCC to GGTAGATA, the “PBM E-score” value rises from -0.238 to 0.0735.

Compared with AGTATGAT, AGTATGAG is lower in “PBM E-score” value: 0.286 for the first, 0.129 for the second.

In the case of AGTATGAC, the “PBM E-score” value was 0.376.
